# Target: Carbonic anhydrase 2 (Homo sapiens) (UniProt P00918)
# Experiment: CAII small-molecule binders, profiling panel, biochemical, small-molecule microarray, Alexa647-labelled CAII (AID 1122)
# Conditions: CAII-A647 binding fluorescence, higher = more signal
row,Structure (SMILES),composite z-score
1,COc1ccc(CCN2C(=O)[C@@]3(c4ccc([N+](=O)[O-])cc4)CC(=O)N(CC45CC6CC(CC(C6)C4)C5)[C@@H]3c3ccc(CO)cc32)cc1,0.446
2,C=CCN1C(=O)[C@@]2(Cc3ccccc3)N=C(c3ccc(OCCCO)cc3)O[C@H]2c2ccccc21,0.622
3,CN1CCC(CCCO)=CC1C1CC1 (configuration not stated),0.299
4,CC(C)N1CC=CC23O[C@@H]4/C=C\CCCOC(=O)C4[C@H]2C(=O)N(CCCCCO)[C@@H]3C1=O (some centres not stated),0.945
5,COCCOC(=O)N1C(=O)[C@@]2(c3cc(C#CCC(C(=O)OC)C(=O)OC)ccc31)[C@H](C(=O)N1CCN(c3ncccn3)CC1)[C@H]1C(=O)O[C@H](c3ccccc3)[C@H](c3ccccc3)N1[C@@H]2c1ccc(O)cc1,0.55
6,CCC(=O)[C@]12O[C@@]3([C@@H]4C(=O)OCC[C@@H]41)N(Cc1ccccc1)C(C)=C(C(=O)OC)[C@@H](c1ccccc1)N3C2=O,0.463
7,COC(=O)[C@@]1(Cc2ccc(OC)cc2)[C@H]2c3cc(C(=O)N(C)C)n(Cc4ccc(C)c(F)c4F)c3C[C@H]2CN1C(=O)c1ccccc1,0.535
8,COc1cc(CO)cc(I)c1O[C@H]1C=C(C(=O)NCCO)C[C@@H](NCCc2c[nH]c3ccccc23)[C@@H]1O,0.412
9,Cc1ccc(N2C(=O)c3ccccc3[C@](C)(C(=O)O)[C@@H]2c2ccc(CO)cc2)nc1,0.289
10,COC(=O)[C@@]1(Cc2ccccc2)[C@H]2c3cc(C(=O)N4CCCC4)n(CCN4CNCC4=O)c3C[C@H]2CN1C(=O)c1ccccc1,0.924
11,CO[C@@H]1COC(=O)[C@H](C)NC(=O)CC=C[C@@H](C)[C@H](OC)COC(=O)[C@H](C)NC(=O)CC=C[C@H]1C,-0.305
12,C=C(COC)/C(=C/C[C@@H](OC(C)=O)c1cccc(OCCO)c1)c1cc(C(=O)OC)ccc1OC,0.402
13,CCOC(=O)C[C@H]1[C@H](OC(=O)c2ccccc2-c2ccccc2)[C@@H](NC(=O)c2ccc(-c3ccccc3)cc2)c2cc(OCCCO)ccc2N1C(=O)Cc1ccc(OC)cc1,-0.0176
14,[N-]=[N+]=NCc1ccccc1C[C@]1(C(=O)N2CCCCC2)N=C(c2ccc(OCCCO)cc2)O[C@H]1c1ccccc1CN=[N+]=[N-],0.441
15,CO[C@H]1COC(=O)[C@@H](OCc2ccccc2)C=C[C@H](C)[C@@H](OC)COC(=O)[C@H](OCc2ccccc2)C=C[C@@H]1C,-0.516
16,COCCOC(=O)N1C(=O)[C@@]2(c3cc(C#CCNC(N)=O)ccc31)[C@H](c1ccc(OCCO)cc1)N1[C@H](c3ccccc3)[C@H](c3ccccc3)OC(=O)[C@H]1[C@@H]2C(=O)Nc1nc2ccccc2s1,0.277
17,CCOC(=O)C1=CC[C@@H](c2ccc(-c3ccc(OCc4ccccc4)cc3)c(OC)c2)N(S(=O)(=O)c2ccc(C)cc2)[C@H]1c1ccccc1,0.469
18,Cc1ccc(S[C@]2(C(=O)O)CC(=O)N(Cc3ccccc3)[C@@H]2c2ccc(CO)cc2)cc1,0.724
19,Cc1ccc(S[C@]2(C(=O)NC(C)C)CC(=O)N(Cc3cc(C(F)(F)F)cc(C(F)(F)F)c3)[C@@H]2c2ccc(CO)cc2I)cc1,0.788
20,CO[C@@H]1COC(=O)[C@H](COCc2ccccc2)NC(=O)CC=C[C@@H](C)[C@H](OC)COC(=O)[C@H](COCc2ccccc2)NC(=O)CC=C[C@H]1C,-0.319
21,CCC1=C2CN(Cc3ccccc3Br)[C@@H]([C@@H](O)Cc3ccccc3)C2C=CCC1 (some centres not stated),0.366
22,COCCOC(=O)N1C(=O)[C@@]2(c3cc(C#CCC(C(=O)OC)C(=O)OC)ccc31)[C@H](c1ccccc1OCCO)N1[C@H](c3ccccc3)[C@H](c3ccccc3)OC(=O)[C@H]1[C@@H]2C(=O)N1CCCCCCC1,0.488
23,CO[C@@H]1COC(=O)[C@@H]2CCCN2C(=O)CC=C[C@@H](C)[C@H](OC)COC(=O)[C@@H]2CCCN2C(=O)CC=C[C@H]1C,-0.439
24,C=C(COC)/C(=C/C[C@H](OC(C)=O)c1ccc(OCCO)cc1)c1cnc2ccccc2c1,0.797
25,CC(=O)Nc1ccc([C@H]2[C@H](C)CC[C@H]3C(=O)N4[C@@H](CC[C@@H](C)[C@@H]4c4ccc(NC(C)=O)cc4)C(=O)N32)cc1,0.634
26,CN(C)CCCC[C@@H]1NC(=O)[C@@H]2C[C@H](C(=O)O)[C@H](c3ccc(O)cc3)N2C1=O,0.398
27,C[C@@H]1CC[C@H]2C(=O)N3[C@@H](CC[C@@H](C)[C@@H]3c3cccc(N4CCOCC4)c3)C(=O)N2[C@H]1c1cccc(Br)c1,0.459
